Screening results (PubChem)
ELG1 DNA repair: inhibitors of ELG1-dependent DNA repair in HEK293T cells | Potency, µM (highest dose often 46.1 µM), for inactives: top-dose activity change, negative = inhibition, actives largely listed as inhibitors | HEK293T ELG1-luciferase reporter, luminescence, 16 h; DNA damage induced by 5-fluorouridine | AID 504467 | 330,000 compounds, 2.3% hits; note: % is set by controls: 0 for no effect and ±100 for the full control effect; nearly all actives have a fitted effect of over 55% in size
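In this reporter screen, reduction of luminescence relative to DMSO vehicle indicated activity. Compounds and 5-fluorouridine were added together to 2,000 cells per well, incubated for 16 hr at 37 °C, then developed with ONE-Glo.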
SW480 rereplic: induces DNA re-replication in SW480 colon adenocarcinoma cells; SW480 DNA re-replication, Hoechst DNA content imaging, 48 h; Potency, µM (titrated, usually from 46.1 µM), for the others: at the highest dose re-replication activation, usual class: activators; 340,000 compounds, 1.8% hits; AID 624297; note: % of control where 0% means no effect; nearly all actives have a fitted effect of over 55% in size
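Treated cells incubate 48 hr (37 C, 5% CO2), are stained 40 min with Hoechst, and nuclear fluorescence is enumerated; a rise in nuclei with high DNA signal marks re-replication.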
KB-V1 cytotox: kills drug-selected multidrug resistant KB-V1 cells | KB-V1 MDR cells viability, CellTiter-Glo, 72 h | 400,000 compounds, 3.4% hits | Potency, µM (top dose mostly 46.1 µM), most hits filed as cytotoxic; note: % is set by controls: 0 for no effect and ±100 for the full control effect; nearly all actives have a fitted effect of over 60% in size
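Compound-treated KB-V1 multidrug-resistant cells, 72 h, 37 degrees C; viability by CellTiter-Glo. Fitted qHTS curves give the values.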
MCF10A rerep: DNA re-replication induction in MCF 10a cells. MCF 10A DNA re-replication, Hoechst nuclear intensity, 48 h. Potency, µM (top dose mostly 46.1 µM), for inactives: at the highest dose activity, positive = re-replication, usual class: activators. 350,000 compounds, 2.9% hits; note: % of control where 0% means no effect; nearly all actives have a fitted effect of over 50% in size
KB-3-1 tox: kills parental KB-3-1 adenocarcinoma cells. KB-3-1 viability, CellTiter-Glo ATP luminescence, 72 h. Potency, µM (series often up to 46.1 µM), hits mostly cytotoxic. 400,000 compounds, 1.4% hits. AID 1347075; note: % is set by controls: 0 for no effect and ±100 for the full control effect; nearly all actives have a fitted effect of over 60% in size
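Cells are dispensed, compounds pinned in, plates held at 37 °C for 72 h, then CellTiter-Glo is added and luminescence read after 10 minutes. Cell line: parental KB-3-1 in phenol-red-free DMEM, 10% FBS.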
Active calls of the source: *; i = inactive; ? = inconclusive; · = not tested or not shown; ! = repeats disagree. Only some compounds are listed: those with a hit (about 8.1% of all), similar ones and a draw of the others. Calls come from the whole dose curve; as a rule, active = well fitted curve in the direction sought with a large enough effect; inconclusive = small, poorly fitted or top-dose-only effect, or another doubt; inactive = no such curve, though single readings can be large; an effect the other way counts as inactive or inconclusive. Potency is the fitted concentration of half-maximal effect.

SMILES	ELG1 DNA repair	SW480 rereplic	KB-V1 cytotox	MCF10A rerep	KB-3-1 tox
O=C(Nc1ccc(Cl)cc1)C1C2CCC3C(CCC21)C3(Cl)Cl (stereo not given)	3.1%	6.4%	i	?	i
CCCC1=Nc2cc(C(=O)NC3CCCCC3)ccc2Sc2ccc(C)cc21	·	·	0.82µM*	·	0.517µM*
Cc1ccc(NC(=O)c2cc(S(=O)(=O)N3CCOCC3)cs2)cc1	10.9%	2.8%	i	0.2%	i
O=C(Nc1ccc(Cl)c(S(=O)(=O)N2CCOCC2)c1)c1ccccc1-c1ccc(C(F)(F)F)cc1	23.1µM*	4.4%	?	10.6%	?
Cc1onc(-c2c(F)cccc2Cl)c1C(=O)Nc1ccc(OC(C)C)cc1	·	·	i	·	i
C/C(=N\NC(N)=S)c1ccc(Cl)s1	?	?	6.51µM*	?	16.4µM*
O=C(c1ccco1)N1CCN(C(=O)c2cccs2)CC1	-3.5%	6.51µM*	i	1.84µM*	i
O=C1CC(C(=O)N(c2ccc(F)cc2)C(C(=O)NC2CCCC2)c2ccccn2)CS1 (stereo not given)	1.2%	-5.4%	11.6µM*	5.0%	i
CCN1C(=O)/C(=C2/Sc3ccc(OC)cc3N2C)SC1=Nc1ccc(OC)cc1	23.2%	-40.9%	i	-32.6%	i
O=C(CSc1nc(=O)n(Cc2ccccn2)c2c1CCC2)Nc1ccc(F)cc1F	-13.9%	-585.5%	i	0.2%	i
O=C1NC(=O)/C(=C/c2cccc3ccccc23)S1	-0.4%	-0.2%	i	7.5%	i
CCn1cc(C2=NC(c3ccccc3)CO2)c2ccccc21 (stereo not given)	14.5%	1.7%	?	?	8.2µM*
CCN(CC)c1ncnc2c1ncn2[C@H]1CN(Cc2cccnc2)C[C@@H](CO)O1	·	·	i	·	i
Cc1cc(C)n(CC(O)COc2ccc(Cl)cc2Cl)n1 (stereo not given)	?	24.5%	10.3µM*	1.7%	?
C[C@@]12C(=O)Nc3ccccc3C(=O)N1[C@H]1c3cc(Cl)ccc3OC[C@@H]1[C@@H]2c1ccccc1	?	?	?	7.31µM*	?
